Experimental data taken from the supplement of paper PMC12067093, “Discovery and optimisation of a covalent ligand for TRIM25 and its application to targeted protein ubiquitination” (Chemical Science, 2025).
About 21,000 targets were measured; listed, in parts, are those with the largest changes and a random draw of the rest.

Compound: CC1Cc2ccccc2N1C(=O)C1CCCN(C1)C(=O)CCl (mixture of isomers) [TRIM25 ligand 11 (diastereomer mixture)]
Assay: probe-labelled cysteine peptide fold change vs DMSO (competition) (log2 fold change); higher = less target engagement (more negative = stronger competition)
Settings: THP-1, incubation time: 4 h
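Also: competitive chemoproteomic profiling in live THP-1 cells with an iodoacetamide desthiobiotin (IA-DTB) probe, comparing probe-labelled peptide intensities in compound-treated cells against DMSO-treated controls.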

Chain of UniProt P42695 (P42695 whole entry, looked up): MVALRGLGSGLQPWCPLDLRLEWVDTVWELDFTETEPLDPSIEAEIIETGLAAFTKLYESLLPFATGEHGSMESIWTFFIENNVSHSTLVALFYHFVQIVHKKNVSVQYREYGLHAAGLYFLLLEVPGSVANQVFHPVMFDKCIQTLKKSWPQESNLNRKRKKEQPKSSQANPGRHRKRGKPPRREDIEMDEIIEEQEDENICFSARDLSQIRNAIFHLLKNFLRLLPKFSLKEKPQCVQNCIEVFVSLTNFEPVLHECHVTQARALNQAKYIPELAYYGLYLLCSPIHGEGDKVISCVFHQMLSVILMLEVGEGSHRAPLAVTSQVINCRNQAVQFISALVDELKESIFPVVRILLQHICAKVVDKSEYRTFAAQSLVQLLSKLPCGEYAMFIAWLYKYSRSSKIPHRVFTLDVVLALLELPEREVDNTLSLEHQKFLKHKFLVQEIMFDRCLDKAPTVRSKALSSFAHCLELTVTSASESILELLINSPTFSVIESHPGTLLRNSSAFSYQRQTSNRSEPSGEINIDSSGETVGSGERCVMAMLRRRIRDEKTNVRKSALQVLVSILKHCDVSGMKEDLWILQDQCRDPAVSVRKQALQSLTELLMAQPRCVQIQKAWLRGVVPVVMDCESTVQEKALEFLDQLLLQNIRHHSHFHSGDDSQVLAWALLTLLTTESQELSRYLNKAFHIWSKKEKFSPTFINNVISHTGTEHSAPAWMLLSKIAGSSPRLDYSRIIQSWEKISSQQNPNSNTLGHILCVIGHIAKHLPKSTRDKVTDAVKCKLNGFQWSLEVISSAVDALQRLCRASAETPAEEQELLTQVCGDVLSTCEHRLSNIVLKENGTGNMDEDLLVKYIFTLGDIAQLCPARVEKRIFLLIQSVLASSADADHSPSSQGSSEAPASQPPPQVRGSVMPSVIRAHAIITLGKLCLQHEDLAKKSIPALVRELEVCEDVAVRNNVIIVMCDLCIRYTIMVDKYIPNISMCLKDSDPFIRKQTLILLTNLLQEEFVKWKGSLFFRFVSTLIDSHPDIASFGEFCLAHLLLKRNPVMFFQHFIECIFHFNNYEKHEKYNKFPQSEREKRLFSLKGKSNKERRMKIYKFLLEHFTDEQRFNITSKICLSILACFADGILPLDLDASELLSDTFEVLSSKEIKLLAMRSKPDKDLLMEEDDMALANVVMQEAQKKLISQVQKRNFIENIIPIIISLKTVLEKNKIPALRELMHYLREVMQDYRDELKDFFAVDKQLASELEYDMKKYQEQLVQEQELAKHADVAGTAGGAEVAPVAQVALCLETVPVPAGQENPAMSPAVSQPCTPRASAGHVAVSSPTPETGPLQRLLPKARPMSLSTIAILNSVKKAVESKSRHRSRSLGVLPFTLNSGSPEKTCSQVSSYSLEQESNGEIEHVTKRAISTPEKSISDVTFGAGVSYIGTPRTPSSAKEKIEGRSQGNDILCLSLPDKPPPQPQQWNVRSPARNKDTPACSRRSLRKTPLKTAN
Chain of UniProt Q9Y6X3 (Q9Y6X3 whole entry, looked up): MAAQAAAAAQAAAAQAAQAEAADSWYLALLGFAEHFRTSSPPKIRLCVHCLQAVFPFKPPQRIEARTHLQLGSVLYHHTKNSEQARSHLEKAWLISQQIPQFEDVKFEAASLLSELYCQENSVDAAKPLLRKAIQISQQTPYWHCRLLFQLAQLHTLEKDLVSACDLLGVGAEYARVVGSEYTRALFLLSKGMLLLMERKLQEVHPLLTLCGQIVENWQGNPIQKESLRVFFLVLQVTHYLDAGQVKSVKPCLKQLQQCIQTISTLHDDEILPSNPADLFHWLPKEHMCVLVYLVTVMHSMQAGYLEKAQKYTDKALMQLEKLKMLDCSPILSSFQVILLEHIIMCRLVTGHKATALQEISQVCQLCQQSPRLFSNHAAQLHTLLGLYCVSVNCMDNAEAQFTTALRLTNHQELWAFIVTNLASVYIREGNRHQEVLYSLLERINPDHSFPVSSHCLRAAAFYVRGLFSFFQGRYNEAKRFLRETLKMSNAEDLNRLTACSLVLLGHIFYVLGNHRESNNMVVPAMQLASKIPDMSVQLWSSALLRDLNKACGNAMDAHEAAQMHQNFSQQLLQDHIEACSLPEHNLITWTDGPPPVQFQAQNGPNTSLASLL
Chain of UniProt Q13459 (Q13459 whole entry, looked up): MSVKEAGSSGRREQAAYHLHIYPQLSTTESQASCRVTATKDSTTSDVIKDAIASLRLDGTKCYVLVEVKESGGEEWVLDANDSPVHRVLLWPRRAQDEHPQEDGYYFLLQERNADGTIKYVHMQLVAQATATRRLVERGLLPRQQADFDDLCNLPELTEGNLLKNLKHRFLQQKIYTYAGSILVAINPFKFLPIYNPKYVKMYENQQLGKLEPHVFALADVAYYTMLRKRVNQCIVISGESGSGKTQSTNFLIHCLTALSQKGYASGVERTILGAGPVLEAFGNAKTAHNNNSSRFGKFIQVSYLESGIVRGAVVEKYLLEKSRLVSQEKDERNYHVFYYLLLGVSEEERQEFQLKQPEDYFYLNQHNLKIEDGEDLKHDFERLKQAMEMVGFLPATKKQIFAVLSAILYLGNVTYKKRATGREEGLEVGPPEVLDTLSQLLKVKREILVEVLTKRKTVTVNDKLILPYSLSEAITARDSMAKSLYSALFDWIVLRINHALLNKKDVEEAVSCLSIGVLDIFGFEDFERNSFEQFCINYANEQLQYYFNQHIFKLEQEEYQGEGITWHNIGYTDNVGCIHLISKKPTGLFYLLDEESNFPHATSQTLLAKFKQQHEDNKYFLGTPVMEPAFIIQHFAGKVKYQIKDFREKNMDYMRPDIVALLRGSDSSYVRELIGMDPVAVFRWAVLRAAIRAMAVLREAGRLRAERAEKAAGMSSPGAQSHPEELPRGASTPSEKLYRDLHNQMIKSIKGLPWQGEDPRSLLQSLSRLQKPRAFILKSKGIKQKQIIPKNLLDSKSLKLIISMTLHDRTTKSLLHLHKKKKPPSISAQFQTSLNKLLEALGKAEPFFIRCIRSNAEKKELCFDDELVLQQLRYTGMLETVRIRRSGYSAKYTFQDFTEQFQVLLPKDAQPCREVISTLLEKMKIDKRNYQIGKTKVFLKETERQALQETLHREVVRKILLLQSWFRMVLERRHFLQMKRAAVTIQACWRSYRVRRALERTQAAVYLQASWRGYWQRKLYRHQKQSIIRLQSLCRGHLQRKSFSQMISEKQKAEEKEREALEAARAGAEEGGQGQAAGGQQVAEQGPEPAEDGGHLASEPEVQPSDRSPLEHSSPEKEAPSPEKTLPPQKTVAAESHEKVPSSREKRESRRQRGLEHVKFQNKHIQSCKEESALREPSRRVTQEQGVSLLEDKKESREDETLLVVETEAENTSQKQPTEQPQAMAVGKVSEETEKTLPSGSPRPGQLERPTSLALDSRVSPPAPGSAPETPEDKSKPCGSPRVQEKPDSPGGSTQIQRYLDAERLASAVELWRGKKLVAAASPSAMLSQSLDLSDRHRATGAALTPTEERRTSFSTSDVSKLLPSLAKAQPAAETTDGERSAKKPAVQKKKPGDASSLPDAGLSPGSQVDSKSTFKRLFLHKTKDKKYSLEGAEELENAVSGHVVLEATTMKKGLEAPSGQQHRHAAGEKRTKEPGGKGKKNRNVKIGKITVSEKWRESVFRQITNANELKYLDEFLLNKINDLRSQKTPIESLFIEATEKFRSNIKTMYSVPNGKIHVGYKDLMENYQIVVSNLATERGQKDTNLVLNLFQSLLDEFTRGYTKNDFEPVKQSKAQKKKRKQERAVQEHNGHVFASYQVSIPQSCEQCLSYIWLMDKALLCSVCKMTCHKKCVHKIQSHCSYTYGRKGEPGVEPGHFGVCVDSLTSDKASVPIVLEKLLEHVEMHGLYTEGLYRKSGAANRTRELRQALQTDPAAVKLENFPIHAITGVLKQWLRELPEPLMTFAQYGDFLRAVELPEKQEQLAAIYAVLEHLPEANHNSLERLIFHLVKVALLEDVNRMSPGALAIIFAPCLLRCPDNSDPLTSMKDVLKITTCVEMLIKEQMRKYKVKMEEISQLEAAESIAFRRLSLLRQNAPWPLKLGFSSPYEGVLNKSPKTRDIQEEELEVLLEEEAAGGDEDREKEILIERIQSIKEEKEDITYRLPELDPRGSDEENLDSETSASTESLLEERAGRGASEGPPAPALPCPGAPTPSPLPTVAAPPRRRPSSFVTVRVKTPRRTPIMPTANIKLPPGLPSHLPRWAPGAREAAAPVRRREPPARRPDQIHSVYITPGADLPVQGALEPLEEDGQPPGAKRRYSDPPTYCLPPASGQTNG
Chain of UniProt P50579 (P50579 whole entry, looked up): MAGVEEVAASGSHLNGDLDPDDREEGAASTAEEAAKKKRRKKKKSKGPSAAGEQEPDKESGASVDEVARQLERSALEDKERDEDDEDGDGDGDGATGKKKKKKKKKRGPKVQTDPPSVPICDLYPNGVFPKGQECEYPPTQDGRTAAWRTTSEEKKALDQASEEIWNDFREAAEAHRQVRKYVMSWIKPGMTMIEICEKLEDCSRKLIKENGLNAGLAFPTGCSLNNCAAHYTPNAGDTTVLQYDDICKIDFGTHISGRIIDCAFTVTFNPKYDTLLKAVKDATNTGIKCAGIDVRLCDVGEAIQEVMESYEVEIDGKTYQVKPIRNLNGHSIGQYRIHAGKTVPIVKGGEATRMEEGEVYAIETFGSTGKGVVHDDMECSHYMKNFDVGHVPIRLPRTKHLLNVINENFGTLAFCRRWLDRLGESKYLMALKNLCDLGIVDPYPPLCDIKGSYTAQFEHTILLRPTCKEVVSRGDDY

| Target | probe-labelled cysteine peptide fold change (10 µM) | probe-labelled cysteine peptide fold change (50 µM) |
| --- | --- | --- |
| MYO9B_Q13459_1169_HIQSCK (UniProt Q13459) | -0.0237 | -0.105 |
| MYO1G_B0I1T2_618_LDENHCR (UniProt B0I1T2) | 0.054 | 0.247 |
| NCAPD3_P42695_143_CIQTLK (UniProt P42695) | 0.0922 | 0.12 |
| MTF2_Q9Y483_133_CGQGYHQLCHTPHIDSSVIDSDEK (UniProt Q9Y483) | 0.12 | 0.228 |
| METAP2_P50579_263_IIDCAFTVTFNPK (UniProt P50579) | 0.0495 | 0.114 |
| MAU2_Q9Y6X3_145_AIQISQQTPYWHCR (UniProt Q9Y6X3) | -0.167 | 0.0177 |
